This is a sample that favours compounds with a hit; in the whole collection about 6.8% have one here.
Spn DPM-DC inh – S. pneumoniae DPM-DC inhibition | 0.49% of 65,000 active | calls only at 10 µM | AID 556 | purified DPM-DC, PK/LDH coupled NADH fluorescence;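 active = the 320 compounds with the highest percent inhibition in the single-dose primary screen, excluding strongly autofluorescent ones, cut at about 32% in these data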;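 also: kinetic rate of NADH fluorescence loss reporting ADP formed by the decarboxylase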
A340 absorber – absorbance at 340 nm; compound absorbance at 340 nm, fold over control; fold change at 10 µM; 65,000 tested, under 10 active; AID 708;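 active = at 10 µM dose, initial 340 nm absorbance at least 2 fold that of control wells; inactive = change under 2 fold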;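 also: initial absorbance extrapolated from kinetic A340 decline of NADH oxidation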
MK inhibit – inhibitors of Streptococcus pneumoniae mevalonate kinase; purified MK, PK/LDH-coupled NADH absorbance 340 nm; inhibition, % at 10 µM; 0.48% of 65,000 active; AID 555;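 active = ranked among the strongest by inhibition in the single 10 µM screen, a fixed top-ranked set picked for dose follow-up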
Autofluor 339 – intrinsic fluorescence of library compounds, ex339/em460 – biochemical, MLSMR library, data from DPM-DC assay, artefact control, profiling panel. fluorescence fold increase at 10 µM. 5.5% of 65,000 active. compound autofluorescence, ex339/em460 nm, NADH buffer; active compounds read high; 1 = no-compound wells, NADH background;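 active = at 10 µM, mean starting fluorescence two-fold or more over control wells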;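 also: signal is the first read of a kinetic run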
Spn PMK inh – blocks S. pneumoniae phosphomevalonate kinase; purified PMK, PK/LDH-coupled NADH absorbance 340 nm; inhibition, % at 10 µM; 0.49% of 65,000 active; AID 539;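 active = top-ranked compounds by inhibition in the single 10 µM screen, taking a fixed number of the strongest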;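 also: 0% = full reaction with DMSO carrier and 100% = background rate without enzyme reaction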
NADH enzymes – inhibition of NAD/NADH coupling enzymes, library profiling; AID 774; 0.02% of 65,000 active; IC50, µM (series often up to 10 µM), without a hit: top-dose inhibition; coupled PK/LDH NADH assays, four targets;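 active = single-dose screening hits from any of four coupled enzyme assays that gave an IC50 when retested across doses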;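 also: the DPM-DC format reads NADH fluorescence rather than 340 nm absorbance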
Numbers without * were called inactive; i = inactive; · = no result given; + = active, no number; [ ] = another dose, or the depositor's remark.

SMILES	Spn DPM-DC inh	A340 absorber	MK inhibit	Autofluor 339	Spn PMK inh	NADH enzymes
COc1ccc2nc3sc(C(=O)N4CCN(C)CC4)cc3cc2c1	i	1	0	2.7*	15	7%
CC(C)c1nc(NCC2CCCO2)c(C#N)c2c1COC(C)(C)C2 (configuration not stated)	+[fluoresces]	0.99	2	2.4*	6	3%
CCCCOc1ccccc1NC(=O)CC1SC(=NCC)N(CC)C1=O (configuration not stated)	i	1	5	1.1	11	5%
Cc1cc(NCCCN2CCOCC2)n2c(nc3ccccc32)c1C#N	·	1	22	5*	8	15%
O=C(CCN1C(=O)COc2ccccc21)NCc1cccs1	i	1	0	1.1	13	4%
CN(C)c1nc(N)nc(Cn2ccnc2)n1	i	1.1	4	1.1	0	1%
CCOc1ccc(C2C=C(c3ccc(C)cc3)Nc3ncnn32)cc1 (configuration not stated)	·	1.1	12	3.6*	8	10%
O=C(Oc1ccc(-c2nnco2)cc1)N(c1ccccc1)c1ccccc1	i	1	7	1.1	4	4%
CCOC(=O)C1CCN(c2c(NC3CCCc4ccccc43)c(=O)c2=O)CC1 (configuration not stated)	i	0.99	4	1	8	2%
CC1CCN(Cc2c(C#N)c3ccccc3n2C)CC1	i	1	7	1.1	11	6%
CCOC(=O)c1[nH]c(C)c(C(=O)OCC)c1C	i	1	0	1.1	0	0%
Cc1sc2c(c1C)c(=O)n(-c1ccccc1)c1nnc(C)n21	i	1.1	0	1.1	0	0%
CCCCC(=O)Nc1nn(C)c2nc3c(C)cccc3cc12	i	1	10	2.4*	15	12%
CCOC(=O)C1CCN(C(=O)Nc2ccc3nc(-c4ccco4)c(-c4ccco4)nc3c2)CC1	i	1.1	20	1.7	0	15%
CCN1C(=O)c2cccc3c(S(=O)(=O)NCCCN4CCOCC4)ccc1c23	i	1.1	6	3.9*	20	15%
CCOC(=O)N1CCN(S(=O)(=O)c2ccc3[nH]cc(C(=O)O)c(=O)c3c2)CC1	i	1.1	3	2.4*	17	10%
O=C(NCc1cccs1)c1cnc2ccccn2c1=O	i	1.1	0	2*	4	3%
Cc1ccc(CN(Cc2cc3cc(C)ccc3[nH]c2=O)C(=O)N2CCOCC2)cc1	i	1	8	1.6	15	14%
O=C(NCCN1CCN(c2ccccc2F)CC1)c1cccn2c(=O)c3ccccc3nc12	i	0.99	2	3.1*	18	12%
O=c1c(-c2ccc(Cl)cc2)coc2c(CN3CCOCC3)c(O)ccc12	·	1.1	7	2.2*	15	11%
CN(C)/C=C1/Sc2ccccc2C1=O	i	1.1	5	1.1	0	2%
CCOc1ccc2[nH]c(=O)c(C(c3nnnn3CC3CCCO3)N3CCc4ccccc4C3)cc2c1 (configuration not stated)	i	1	6	1.9	28*	8%
COc1ccc(-n2c(SCC(N)=O)nc3sc4c(c3c2=O)CCN(C)C4)cc1	i	1.1	0	1.1	8	6%
COC(=O)c1oc2ccc(OC)cc2c1N	i	1	2	2.6*	20	8%
Cc1cccc(N2CCN(C(=O)Cc3c(C(=O)O)[nH]c4ccc(Cl)cc34)CC2)c1C	i	1	8	0.81	8	11%
SMILES	Spn DPM-DC inh	A340 absorber	MK inhibit	Autofluor 339	Spn PMK inh	NADH enzymes
CCOC(=O)c1c(NC(=O)c2ccn(CC)n2)sc2c1CCCC2	·	1	4	2.7*	0	13%
CCOc1ncccc1C(=O)Nc1ccc(-c2cn3ccsc3n2)cc1	·	1.1	0	2.1*	21	11%
CC1(C)CC2CC(C)(CN2C(=O)c2cc(-c3ccccc3O)on2)C1 (configuration not stated)	i	0.98	10	1.1	3	4%
CNc1oc(-c2ccccc2)nc1C#N	·	1.1	9	2.1*	5	7%
C=C(C)Cn1c(N2CC(C)CC(C)C2)nc2c1c(=O)[nH]c(=O)n2C (configuration not stated)	i	0.97	3	1.1	5	2%
COc1cc(C)c(S(=O)(=O)n2ccc(C)n2)cc1C	i	1	10	1.1	0	3%
CCOC(=O)C1=C(C)N=C2SC(C)C(=O)N2C1c1ccc(OCC)c(OCC)c1 (configuration not stated)	i	1	1	1	14	6%
O=C(c1cccc(C(=O)N2CCN(c3ccccc3F)CC2)n1)N1CCN(c2ccccc2F)CC1	i	1	7	1.1	14	7%
CCCC(C(=O)NC1CCCC1)N(C(=O)Cn1nnc(-c2ccc(C)o2)n1)c1ccccc1OC (configuration not stated)	i	1	3	1.1	2	2%
O=C(Nc1ccc2c(c1)CCC2)C1COc2ccccc2O1 (configuration not stated)	i	1	0	2.1*	15	8%
O=C(Nc1ccc(S(=O)(=O)N2CCCCCC2)cc1)C1CCCO1 (configuration not stated)	i	1	11	1.1	1	5%
COc1ccccc1N1CCN(Cc2ccc(OC)c(OC)c2OC)CC1	i	1.1	47*	1.1	0	16%
COc1ccc(NC(=O)C2CC(=O)OC2(C)C)cc1 (configuration not stated)	·	1	1	2.2*	0	1%
CCCn1nnnc1NC(=O)CSc1ccc(Cl)cc1	i	1	1	1.1	6	2%
c1ccc(-c2cnc(-c3cccnc3)o2)cc1	·	1.1	3	2.1*	8	6%
CCCCNC(=O)c1c(N)n(/N=C/c2cccnc2)c2nc3ccccc3nc12	i	1.1	11	1.2	2	6%
Cc1ccc(-n2nc(C)c3c(-c4cccs4)c(C#N)c(N)nc32)cc1	i	1.1	11	2.4*	0	7%
CCCN(CCO)Cc1cccc(Cl)c1	i	1.1	41*	1.1	0	14%
CN1CCN(C(=O)c2ccccc2NC(=O)Cc2ccccc2)CC1	i	1	10	1.1	17	9%
CCCCc1c(C)c2ccc(OCC(C)=O)cc2oc1=O	·	1.1	0	2.3*	4	2%
O=C(COC(=O)C1CCN(S(=O)(=O)c2cccs2)CC1)c1cc2ccccc2o1	i	1	1	1.1	10	2%
Cc1oc2nc(SCC(=O)N3CCCCC3)nc(N)c2c1C	i	1	9	1.1	0	3%
CCCCn1c2nc3ccccc3nc2c2c(=O)n(CCC(C)C)cnc21	i	1	0	1.8	0	1%
COc1ccc2nc(C)cc(C(=O)O)c2c1	·	1	3	3.8*	4	4%
COc1ccc(C(C)=O)cc1COC(=O)c1cccc(N(C)C)c1	i	0.98	2	2.1*	11	7%
Cc1cccc(-n2cnc3c(c2=O)c2nc4ccccc4nc2n3Cc2ccco2)c1	i	1.1	11	3.2*	20	20%

Bioassay records deposited in PubChem BioAssay by SRMLSC.
